dFosB act: mouse delta FosB homodimer activation; P13346; purified delta FosB, TAMRA-CDK5 oligo fluorescence polarization; percent of positive-control signal above neutral wells; activation, % at 25 µM; actives 0.99% (n = 340,000); AID 493131;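 active = mean activation above about 17%, with every replicate also reaching it, limit read from the data, passing the limit was not always enough; inconclusive = only one of the two conditions met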
Target sequence (P13346 whole entry, looked up): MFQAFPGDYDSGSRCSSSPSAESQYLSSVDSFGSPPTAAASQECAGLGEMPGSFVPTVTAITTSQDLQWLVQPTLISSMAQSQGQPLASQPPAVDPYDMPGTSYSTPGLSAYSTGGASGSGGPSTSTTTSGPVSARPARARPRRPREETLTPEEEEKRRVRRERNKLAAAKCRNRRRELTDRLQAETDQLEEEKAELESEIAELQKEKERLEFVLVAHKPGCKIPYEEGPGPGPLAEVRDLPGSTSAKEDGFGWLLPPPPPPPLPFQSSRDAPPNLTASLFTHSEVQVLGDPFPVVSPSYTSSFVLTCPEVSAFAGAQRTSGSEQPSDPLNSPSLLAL
A1 inh: inhibitors of the anti-apoptotic protein A1, read as caspase activation | MEF A1-2A-BIM cells, Caspase-Glo 3/7 luminescence, 3 h; percent of clofoctol response, vehicle zero | caspase activation, % (concentration not given with the values) | actives 0.066% (n = 330,000) | AID 2462;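 active = over half of replicate activation scores above 10%, or exactly half above 10 with the replicate mean above 10; inconclusive = replicate mean below 10 yet half the replicates above 10; inactive = over half of replicates below 10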
GSIS activator: GLuc luminescence reporter in INS-1E cells, primary screen for activators of glucose-dependent secretion of insulin. INS-1E GLuc reporter insulin secretion, 2-3 h. activation, % at 16.6 µM. actives 0.61% (n = 370,000). AID 743287;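 active = lowest replicate activation of at least 40%, so every replicate reaches that level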;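 also: 0% = median of neutral control wells and 100% = median of IBMX positive control wells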
Vif inh: inhibitors of HIV Vif; AID 602346; inhibition, % at 7.49 µM; HEK293T cells, Vif self-association by quenched fluorescence, imaging, 24 h; actives 0.35% (n = 340,000); in the data active = inhibition above about 50%, passing the limit was not always enough; inconclusive = no clear call, values can overlap the other calls; inactive = below about 31%
Neddylation inh: cullin neddylation inhibition; actives 0.58% (n = 360,000); TR-FRET cullin neddylation, biochemical; P61081+Q13564; inhibition, % at 25 µM; AID 651699; in the data active = inhibition above about 36%
The depositor's hits bear a star; i = inactive; ? = inconclusive; . = not tested or not shown. This is a sample that favours compounds with a hit; in the whole collection about 1.9% have one here.

SMILES	dFosB act	A1 inh	GSIS activator	Vif inh	Neddylation inh
O=C1Nc2ccccc2/C1=N/N=C/c1ccc(-c2ccc([N+](=O)[O-])cc2)o1	2	.	0	54*	-34
CCCCCCn1c(-c2cccs2)n[nH]c1=S	-3	-1	46*	-14	.
Cc1ccc(OCCN2CCN(c3nc(NCc4ccco4)c4ccccc4n3)CC2)cc1	27*	0	-22	-6	29
COc1ccccc1CNC(=O)CCNS(=O)(=O)c1ccc2[nH]c(=O)oc2c1	-3	-1	53*	15	1
O=C(Cc1csc(NC(=O)c2ccccc2)n1)NO	-2	0	57*	-4	-2
O=C(c1ccc(OCCN2CCCCC2)cc1)c1c(-c2ccc(O)cc2)sc2cc(O)ccc12	34*	0	-3	1	-11
CCOc1ccc(-c2cncc3nccn23)cc1	.	.	.	-3	.
COc1ccc(/C=C2\Sc3ccc(C(=O)NCCN4CCCCCC4)cc3N(C)C2=O)cc1	27*	-1	15	-1	-2
O=C(Nc1ccccc1)c1cn2ccccc2n1	-4	-7	10	-11	3
CCOc1ccc(N(CC)C(=O)CCNC(=O)Cn2ccc3ccccc3c2=O)cc1	-3	0	.	-9	-3
COc1ccc(-c2ccc(SCC(=O)NCC3CCCO3)nn2)cc1OC (stereo unspecified)	3	-1	75*	-1	-8
CCOc1ccc(CCNC(=O)COC(=O)c2ccc(C)s2)cc1OCC	-12	1	52*	16	2
O=C(COC(=O)c1cc2ccccc2cc1O)Nc1cccnc1Cl	-9	-2	7	0	-2
CS(=O)(=O)c1ncc(Cl)c(C(=O)Nc2ccc(OC(F)F)cc2)n1	-5	18*	59*	54*	7
OCCN1CCN(c2ncnc3c2sc2nc(N4CCOCC4)c4c(c23)CCC4)CC1	20*	0	-13	0	.
CCC(=O)N1C[C@H](C)[C@@H](OC)CN(C)C(=O)c2cc(NS(C)(=O)=O)ccc2OC[C@H]1C	.	.	39	.	.
C[C@@H]1CCCCO[C@H](CN(C)C(=O)c2ccccc2)[C@@H](C)CN([C@H](C)CO)C(=O)c2cc(NS(C)(=O)=O)ccc2O1	.	.	25	.	.
Oc1ccc2ccccc2c1N=Nc1ccc(F)cc1	104*	2	19	-4	-18
CN1C[C@H]2[C@@H](c3ccccc31)[C@@H](CO)N2C(=O)C1CCCCC1	.	.	-6	.	.
CCN(CC)CC(=O)Nc1cccc2c1C(=O)c1ccccc1C2=O	-7	0	17	5	-31
Oc1c(Br)cc(Br)cc1C=Nc1cccc2ncccc12	-67	0	-5	4	55*
Cc1cccc(N(C(=O)c2snc(C(N)=O)c2N)C(C(=O)NCC2CCCO2)c2ccc3ncccc3c2)c1 (stereo unspecified)	-2	0	-4	5	48*
O=C1c2ccccc2C(=O)N1CCN1CCCCC1	-1	0	27	-2	-7
C[C@H]1CN([C@@H](C)CO)C(=O)c2cc(NC(=O)C3CC3)ccc2O[C@@H]1CN(C)Cc1ccc(C(F)(F)F)cc1	.	.	-13	.	.
O=C(Nc1ccccc1)Nc1nnc(-c2cccs2)s1	0	-2	69*	-3	8
SMILES	dFosB act	A1 inh	GSIS activator	Vif inh	Neddylation inh
c1cc2c(cc1C1CCCCC1)c1c3n2CCCNC3CCC1 (stereo unspecified)	25*	1	.	-1	6
CCCN1C(=O)C(O)(C/C(C)=N/O)c2ccccc21 (stereo unspecified)	11	0	50*	0	-1
O=C(Nc1cccc(-c2nc3ccccc3s2)c1)c1cc(-n2cnnc2)ccc1Cl	-6	-2	.	-6	-58
COc1cc(OC)cc(C(=O)N2CCN(c3ccc(N4CCOCC4)nn3)CC2)c1	-4	0	-3	23	57*
Cc1cc2oc3ccc(NCCCn4ccnc4)cc3c(=O)c2cc1C	-2	-4	119	154*	-1
Cc1cc2[nH]c3c4ccccc4nc(C)c3c2cc1C	-138	.	271*	-6	.
